Among the data in ChEMBL document CHEMBL3988442, “University of Dundee, Small-Polar-MMV Screening Library” (2021) are Percent Effect values, retold here.

For some of these results: Potency and affinity values are given separately.

Common to all, as to parameters: scale not given: direction of the effect not stated beside the values
The target of assay [1] is Protein translocase subunit SecA (Escherichia coli (strain K12)) (UniProt P10408). Nature of the assay: Assay to Identify E. coli SecA ATPase Inhibitors. It is filed as functional. The conditions noted are these: 30 µM.
Assay [2] addresses T1, Ubiquitin-activating enzyme e1, putative (Leishmania donovani (strain BPK282A1)) (UniProt E9BSI1).
T1 sequence (whole entry): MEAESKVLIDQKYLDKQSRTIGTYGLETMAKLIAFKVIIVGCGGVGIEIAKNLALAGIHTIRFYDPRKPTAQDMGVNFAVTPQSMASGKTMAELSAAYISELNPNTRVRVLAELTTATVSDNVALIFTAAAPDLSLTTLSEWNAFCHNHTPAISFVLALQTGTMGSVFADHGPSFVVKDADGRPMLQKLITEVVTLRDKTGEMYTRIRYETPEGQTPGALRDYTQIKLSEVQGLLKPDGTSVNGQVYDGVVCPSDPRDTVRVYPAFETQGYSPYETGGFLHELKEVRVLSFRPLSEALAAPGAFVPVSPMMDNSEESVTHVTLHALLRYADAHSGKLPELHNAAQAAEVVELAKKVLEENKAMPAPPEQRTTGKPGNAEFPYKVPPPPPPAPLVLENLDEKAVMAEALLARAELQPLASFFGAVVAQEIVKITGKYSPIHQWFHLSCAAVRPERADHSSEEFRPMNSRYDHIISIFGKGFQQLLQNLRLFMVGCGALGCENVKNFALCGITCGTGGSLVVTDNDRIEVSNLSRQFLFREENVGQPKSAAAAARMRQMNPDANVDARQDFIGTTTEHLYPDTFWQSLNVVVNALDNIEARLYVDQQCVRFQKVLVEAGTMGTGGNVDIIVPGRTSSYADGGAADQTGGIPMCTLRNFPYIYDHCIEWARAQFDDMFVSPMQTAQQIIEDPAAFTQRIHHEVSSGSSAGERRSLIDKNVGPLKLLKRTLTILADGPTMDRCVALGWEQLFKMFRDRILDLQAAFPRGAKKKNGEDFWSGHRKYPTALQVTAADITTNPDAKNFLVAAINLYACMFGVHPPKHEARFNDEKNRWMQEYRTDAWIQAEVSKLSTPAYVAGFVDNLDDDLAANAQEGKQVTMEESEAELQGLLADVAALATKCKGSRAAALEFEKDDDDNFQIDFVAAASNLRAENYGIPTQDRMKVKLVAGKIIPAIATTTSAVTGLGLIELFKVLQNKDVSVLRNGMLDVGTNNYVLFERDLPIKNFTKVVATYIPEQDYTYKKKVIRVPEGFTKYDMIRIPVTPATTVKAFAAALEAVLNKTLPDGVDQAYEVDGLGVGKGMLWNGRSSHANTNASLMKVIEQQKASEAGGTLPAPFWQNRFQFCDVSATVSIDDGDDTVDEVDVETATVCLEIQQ
Nature of the assay: Leishmania donovani Ubiquitin Activating Enzyme (LdE1). In kind it is functional. The conditions noted are these: 30 µM.

Assay [3] has as its target AMP-activated protein kinase, AMPK (Homo sapiens) (UniProt P54646+O43741+P54619+Q9UGJ0+Q9Y478+Q13131+Q9UGI9). In words: AMP-dependent Kinase enzyme assay. An in vitro enzyme assay that detects ADP turnover that is directly proportional to AMPK activity. This uses naive AMPK that is activated during the assay with MK-8722. It is filed as functional. The conditions noted are these: 30 µM.

The target of assay [4] is Sialic acid-binding Ig-like lectin 9 (Homo sapiens) (UniProt Q9Y336). In words: Hs-Siglec9 ALPHAscreen SOP 20170721. The conditions noted are these: 10 µM.
In assay [5] the test system is Trypanosoma cruzi. In words: Trypanosoma cruzi phosphomannomutase and mannose-1-phosphate guanylyltransferase assay. It is filed as functional. The conditions noted are these: 10 µM.
The target of assay [6] is T2, Arginase-2, mitochondrial (Homo sapiens) (UniProt P78540).
T2 sequence (whole entry): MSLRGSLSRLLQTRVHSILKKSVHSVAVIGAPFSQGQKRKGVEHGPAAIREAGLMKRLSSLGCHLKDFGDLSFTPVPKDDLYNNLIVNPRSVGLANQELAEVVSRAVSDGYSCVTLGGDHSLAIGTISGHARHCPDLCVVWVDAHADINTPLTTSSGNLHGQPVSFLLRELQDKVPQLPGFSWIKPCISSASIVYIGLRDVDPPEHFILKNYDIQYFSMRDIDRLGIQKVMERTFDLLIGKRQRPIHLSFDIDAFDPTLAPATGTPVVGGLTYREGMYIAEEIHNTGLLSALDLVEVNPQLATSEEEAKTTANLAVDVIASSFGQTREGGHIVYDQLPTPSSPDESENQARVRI
Nature of the assay: in vitro enzyme assay to detect the production of urea directly proportional to the activity of Arginase II. Further: in the data most compounds retested in dose-response had high values. It is filed as functional. The note with it: 33.3 µM.

Assay [7] deals with T3, Proteasome subunit beta (Trypanosoma cruzi) (UniProt O96673).
T3 sequence (whole entry): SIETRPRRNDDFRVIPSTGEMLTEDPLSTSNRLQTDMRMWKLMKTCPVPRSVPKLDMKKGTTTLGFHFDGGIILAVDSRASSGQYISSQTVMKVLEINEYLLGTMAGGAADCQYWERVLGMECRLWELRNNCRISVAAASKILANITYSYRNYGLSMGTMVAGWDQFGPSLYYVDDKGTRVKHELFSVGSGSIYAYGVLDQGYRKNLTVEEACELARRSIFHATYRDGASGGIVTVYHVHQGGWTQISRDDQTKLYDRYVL
In words: Trypanosoma cruzi proteasome chymotrypsin-like activity (TcProtChymo) assay. Further: in the data most compounds retested in dose-response had high values. The note with it: 9.37 µM. It is filed as functional.

The species named for assay [8] is Homo sapiens. Nature of the assay: To identify inhibition of the IFN signalling (Jak-Stat) pathway via expression of an eGFP reporter gene under the control of an IFN-stimulated response element (ISRE) containing MxA promoter. It is filed as functional. The conditions noted are these: 30 µM.
Assay [9] deals with T4, Tyrosyl-tRNA synthetase, putative (Trypanosoma cruzi (strain CL Brener)) (UniProt Q4DSP6).
T4 sequence (whole entry): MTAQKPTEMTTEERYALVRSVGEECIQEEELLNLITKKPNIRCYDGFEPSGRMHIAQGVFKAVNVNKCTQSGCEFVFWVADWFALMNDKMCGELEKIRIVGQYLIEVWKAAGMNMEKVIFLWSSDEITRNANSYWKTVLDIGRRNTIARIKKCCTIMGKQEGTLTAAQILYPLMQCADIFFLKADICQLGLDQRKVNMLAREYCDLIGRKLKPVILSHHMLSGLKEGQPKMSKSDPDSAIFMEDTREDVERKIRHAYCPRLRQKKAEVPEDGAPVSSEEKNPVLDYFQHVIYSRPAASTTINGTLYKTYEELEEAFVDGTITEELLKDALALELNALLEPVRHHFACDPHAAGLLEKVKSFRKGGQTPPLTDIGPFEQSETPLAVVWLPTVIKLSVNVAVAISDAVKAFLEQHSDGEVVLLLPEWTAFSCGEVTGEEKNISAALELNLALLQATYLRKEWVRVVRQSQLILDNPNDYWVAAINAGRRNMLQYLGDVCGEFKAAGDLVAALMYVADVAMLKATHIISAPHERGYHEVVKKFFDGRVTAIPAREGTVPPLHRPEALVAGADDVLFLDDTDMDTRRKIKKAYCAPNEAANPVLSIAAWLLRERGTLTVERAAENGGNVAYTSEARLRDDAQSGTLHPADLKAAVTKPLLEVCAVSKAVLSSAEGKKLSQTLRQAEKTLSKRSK
In words: Trypanosoma cruzi tyrosyl tRNA synthetase (TcYRS) _High Tyrosine SOP. Further: in the data most compounds retested in dose-response had high values. In kind it is functional. The conditions noted are these: 30 µM.

For assay [10], the target named is T4, Tyrosyl-tRNA synthetase, putative (Trypanosoma cruzi (strain CL Brener)). Nature of the assay: Trypanosoma cruzi tyrosyl tRNA synthetase (TcYRS) SOP. In kind it is functional. The note with it: 30 µM.
For assay [11], the target named is Chromo domain-containing protein 1 (Saccharomyces cerevisiae (strain ATCC 204508 / S288c) (Baker's yeast)) (UniProt P32657). In words: ScCHD-1 Enzyme Inhibition Assay. Further: in the data most compounds retested in dose-response had high values. It is filed as functional. The conditions noted are these: 30 µM.
Chromo domain-containing protein 1 (Saccharomyces cerevisiae (strain ATCC 204508 / S288c) (Baker's yeast)), sequence (P32657 whole entry, the tested form may be a part): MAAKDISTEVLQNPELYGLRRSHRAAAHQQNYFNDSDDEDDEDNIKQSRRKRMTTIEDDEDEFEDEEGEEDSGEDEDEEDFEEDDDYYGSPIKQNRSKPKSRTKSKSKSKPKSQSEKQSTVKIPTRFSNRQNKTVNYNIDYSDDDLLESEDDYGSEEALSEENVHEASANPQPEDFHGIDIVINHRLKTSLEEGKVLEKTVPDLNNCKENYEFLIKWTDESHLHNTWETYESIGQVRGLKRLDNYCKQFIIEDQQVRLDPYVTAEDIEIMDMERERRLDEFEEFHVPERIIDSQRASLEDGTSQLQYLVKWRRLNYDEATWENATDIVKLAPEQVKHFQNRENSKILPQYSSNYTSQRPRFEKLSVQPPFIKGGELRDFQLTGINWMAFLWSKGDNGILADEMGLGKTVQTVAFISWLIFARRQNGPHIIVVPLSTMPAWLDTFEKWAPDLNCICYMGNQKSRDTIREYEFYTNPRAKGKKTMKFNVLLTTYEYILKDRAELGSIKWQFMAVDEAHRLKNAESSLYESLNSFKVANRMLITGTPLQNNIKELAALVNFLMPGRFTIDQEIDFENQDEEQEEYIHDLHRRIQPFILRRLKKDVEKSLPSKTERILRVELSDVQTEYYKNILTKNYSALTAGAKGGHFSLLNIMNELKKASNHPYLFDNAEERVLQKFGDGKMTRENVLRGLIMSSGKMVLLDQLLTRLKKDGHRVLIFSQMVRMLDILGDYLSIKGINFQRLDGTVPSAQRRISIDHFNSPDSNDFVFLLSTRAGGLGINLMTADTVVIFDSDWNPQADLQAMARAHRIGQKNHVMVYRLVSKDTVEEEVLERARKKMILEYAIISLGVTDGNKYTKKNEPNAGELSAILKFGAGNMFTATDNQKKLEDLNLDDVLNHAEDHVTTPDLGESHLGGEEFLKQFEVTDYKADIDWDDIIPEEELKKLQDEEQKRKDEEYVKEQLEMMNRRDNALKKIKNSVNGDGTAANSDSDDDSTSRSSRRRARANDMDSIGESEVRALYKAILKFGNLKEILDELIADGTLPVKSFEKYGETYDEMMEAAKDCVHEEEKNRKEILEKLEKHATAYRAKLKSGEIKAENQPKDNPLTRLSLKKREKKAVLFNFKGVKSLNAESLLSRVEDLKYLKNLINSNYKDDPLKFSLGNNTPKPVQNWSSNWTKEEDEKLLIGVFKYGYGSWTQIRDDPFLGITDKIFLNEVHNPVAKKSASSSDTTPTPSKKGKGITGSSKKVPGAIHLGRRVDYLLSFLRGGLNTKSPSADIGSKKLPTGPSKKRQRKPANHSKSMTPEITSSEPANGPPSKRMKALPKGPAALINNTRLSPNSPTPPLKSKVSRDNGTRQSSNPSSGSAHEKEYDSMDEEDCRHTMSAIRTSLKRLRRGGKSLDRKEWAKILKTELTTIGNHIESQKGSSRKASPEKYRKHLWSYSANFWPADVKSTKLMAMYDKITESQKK

Protein translocase subunit SecA (Escherichia coli (strain K12)), sequence (P10408 whole entry): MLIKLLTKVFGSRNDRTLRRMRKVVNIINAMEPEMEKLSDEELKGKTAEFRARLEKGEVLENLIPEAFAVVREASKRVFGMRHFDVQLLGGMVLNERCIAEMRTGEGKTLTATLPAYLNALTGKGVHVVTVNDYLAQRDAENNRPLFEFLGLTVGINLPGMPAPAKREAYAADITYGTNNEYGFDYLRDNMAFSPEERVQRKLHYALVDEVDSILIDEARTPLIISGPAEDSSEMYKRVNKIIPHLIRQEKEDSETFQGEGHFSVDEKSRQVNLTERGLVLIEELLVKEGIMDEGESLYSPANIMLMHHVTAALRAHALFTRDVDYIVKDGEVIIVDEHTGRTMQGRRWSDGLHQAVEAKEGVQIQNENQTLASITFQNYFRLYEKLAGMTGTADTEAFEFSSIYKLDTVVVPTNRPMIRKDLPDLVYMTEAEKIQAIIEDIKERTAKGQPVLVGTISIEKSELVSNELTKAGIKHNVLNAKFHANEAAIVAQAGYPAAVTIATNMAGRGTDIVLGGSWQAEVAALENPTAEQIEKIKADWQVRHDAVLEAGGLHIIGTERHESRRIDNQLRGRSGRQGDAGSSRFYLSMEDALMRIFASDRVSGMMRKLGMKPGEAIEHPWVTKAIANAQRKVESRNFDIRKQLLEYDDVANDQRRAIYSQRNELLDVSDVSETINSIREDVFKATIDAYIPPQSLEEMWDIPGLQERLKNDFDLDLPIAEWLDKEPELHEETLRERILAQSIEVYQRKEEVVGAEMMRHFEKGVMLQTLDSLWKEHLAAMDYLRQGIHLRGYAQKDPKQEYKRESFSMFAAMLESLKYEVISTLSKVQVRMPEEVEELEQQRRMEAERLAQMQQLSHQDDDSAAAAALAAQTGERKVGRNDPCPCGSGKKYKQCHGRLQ
Sialic acid-binding Ig-like lectin 9 (Homo sapiens), sequence (Q9Y336 whole entry): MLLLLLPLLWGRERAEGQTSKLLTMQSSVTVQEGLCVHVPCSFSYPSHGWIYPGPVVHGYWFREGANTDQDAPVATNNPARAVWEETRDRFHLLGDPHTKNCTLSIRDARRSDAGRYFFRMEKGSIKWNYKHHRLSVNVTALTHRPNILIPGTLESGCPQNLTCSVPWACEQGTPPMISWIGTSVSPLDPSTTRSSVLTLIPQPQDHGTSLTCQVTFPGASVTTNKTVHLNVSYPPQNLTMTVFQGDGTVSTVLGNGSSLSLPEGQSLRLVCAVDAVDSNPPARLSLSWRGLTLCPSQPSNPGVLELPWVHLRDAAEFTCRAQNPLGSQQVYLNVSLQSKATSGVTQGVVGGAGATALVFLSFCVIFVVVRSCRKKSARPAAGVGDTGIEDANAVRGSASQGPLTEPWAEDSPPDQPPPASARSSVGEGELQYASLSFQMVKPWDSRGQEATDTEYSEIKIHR

In the case of `COC(=O)c1cccn1C1CCN(C(=O)c2cc(C)ccc2O)CC1`, the Percent Effect in assay [1] is -8.92%; in assay [2], 18.2%; in assay [3], 3.73%; in [4], -0.853%; in assay [5], -7.12%; in assay [6] it was 0.712%. The Percent Effect in [7] was 6.25%; in assay [8], 38.3%; in assay [9], 2.91%; in [10], 9.76%; in assay [11] it was -5.74%.
Consider `CCS(=O)(=O)c1ccccc1N1CCC(NC(C)=O)CC1`, for which the Percent Effect in assay [1] was -2.22%; in assay [2], 21.6%; in assay [3], -1.79%; in [4], 2.67%; in [5], -5.11%; in [6], -4.25%. Besides, the Percent Effect in assay [7] was -19.4%; in assay [8], 11.3%; in assay [9], 6.93%; in assay [10], 13.4%; in [11], 0.794%.
As to `CCc1nc(CN2CCCC(NCc3cc(C)no3)C2)no1` (stereo unspecified), the Percent Effect is -1.34% in assay [1]; -28.6% in assay [2]; 1.07% in [3]; -1.38% in assay [4]; 3.82% in [5]; -3.16% in assay [6]. Besides, the Percent Effect in [7] is 5.42%; in [8], 5.74%; in [9] it was 3.81%; in assay [10] it was 7.06%; in [11] it was -11.5%.
As for `CC(=O)NCCNC(=O)c1sc(-c2ccc(Cl)s2)nc1C`, the Percent Effect was -6.51% in [1]; 10.8% in assay [2]; 5.52% in assay [3]; -4.05% in [4]; -5.29% in assay [5]; 1.29% in assay [6]. The Percent Effect in assay [7] was 4.67%; in [8], 11.1%; in assay [9] it was 0.99%; in assay [10] it was -79.3%; in assay [11], -0.599%.
As for `CCCOc1cc(C)ccc1NC(=O)NCCC(=O)N(C)C`, the Percent Effect is -4.1% in [1]; 13.7% in assay [2]; -1.53% in assay [3]; -3% in assay [4]; -3.33% in [5]; 4.09% in assay [6]. The Percent Effect in assay [7] was 20.6%; in assay [8] it was 10.2%; in assay [9], 6.45%; in [10] it was 15%; in assay [11], -2.56%.
On to `CS(=O)(=O)CC(=O)N1C[C@@H]2COC[C@]2(c2nnc(C3CC3)o2)C1`, for which the Percent Effect in [1] is -5.11%; in assay [2], 21.3%; in [3], -7.29%; in assay [4], -4.69%; in [5], 3.86%; in [6] it was -53.9%. The Percent Effect is 14% in [7]; 19.8% in assay [8]; 3.12% in assay [9]; 22.5% in assay [10]; -11.9% in assay [11].
For the compound `COc1c(CNC2CCCOc3ccccc32)c(C)nn1C` (stereo unspecified), the Percent Effect was -6.71% in assay [1]; 5.41% in [2]; -2.77% in assay [3]; 4.94% in [4]; 3.81% in assay [5]; 3.23% in assay [6]. Also, the Percent Effect in assay [7] is 8.5%; in assay [8] it was -6.93%; in assay [9], 6.45%; in assay [10], 11.1%; in assay [11], -1.97%.
Regarding `O=C(c1ccc(NC2CC2)nc1)N1CCCC(n2cccn2)C1` (stereo unspecified), the Percent Effect in assay [1] is -6.81%; in [2] it was 5.26%; in [3] it was -1.25%; in assay [4], 1.67%; in [5], -4.51%; in [6], 2.3%. Moreover, the Percent Effect is 3.51% in assay [7]; 18.5% in assay [8]; 0.49% in [9]; 7.32% in [10]; -0.025% in [11].
Take `COC(=O)CCc1c(C)nc2cc(O)nn2c1C`: the Percent Effect in assay [1] is -4.39%; in assay [2], 20.8%; in assay [3], -48.9%; in assay [4], 6.03%; in [5], 1.31%; in assay [6] it was -3.92%. Moreover, the Percent Effect in assay [7] was 9.46%; in [8], 6.61%; in [9] it was 9.71%; in assay [10] it was 21.9%; in assay [11], -9.77%.
Regarding `CC(C)(C)c1ncc2c(n1)CN(C(=O)c1ccc(-c3nc[nH]n3)cc1)C2`, the Percent Effect was -4.17% in assay [1]; 19.2% in assay [2]; -3.06% in [3]; 7.66% in assay [4]; 4.37% in [5]; 1.2% in assay [6]. The Percent Effect in assay [7] was 6.76%; in [8], -4.4%; in assay [9], 7.29%; in assay [10], 21%; in [11], -8.9%.
In the case of `O=C(CCc1cnn(-c2ccccc2)c1)N1CCCC(n2cccn2)C1` (stereo unspecified), the Percent Effect in assay [1] was -2.31%; in assay [2] it was 10.5%; in [3], 2.58%; in assay [4] it was 12.9%; in assay [5], 3.38%; in assay [6] it was 4.98%. For the same compound, the Percent Effect in [7] was 0.668%; in assay [8], 14.7%; in assay [9], 8.33%; in [10] it was 17.1%; in assay [11] it was -11.6%.
